PubChem BioAssay AID1159580 (chemical genetic matrix, 2015)
Several values for one entry are separate records, joined by “and”; a condition that tells them apart may be missing. Equal entries are not always repeated. Among all 5,500 compounds or so, about 2,000 (36%) were called active. Another 18% or so got no clear call; they are omitted. No stated cut-off is given here; in the data, active means normalized growth mostly below about 0.91 (no sharp cut-off); inconclusive means no clear call, values can overlap the other calls; inactive means mostly above about 0.92. The list shows a part of the results.

Test: chemical genetic growth profiling, strain panel (AID 1159580);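 further: tested at 20 µM; growth read once vehicle control cultures reached saturation at 30 °C; 1 = growth at the plate median or of vehicle wells; lower values mean less growth of the strain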
Conditions: S. cerevisiae deletion strains, growth OD

Measured: normalized growth

Nc1nc(/C(=C/CC(=O)O)C(=O)N[C@@H]2C(=O)N3C(C(=O)O)=CCS[C@H]23)cs1
inactive: locus YAL013W, strain DEP1, active compounds read low 0.991 | locus YAL021C, strain ccr4, active compounds read low 1.01 | locus YAL026C, strain drs2, active compounds read low 1.01 | locus YAL030W, strain snc1, active compounds read low 1.02 | locus YBL061C, strain skt5, active compounds read low 1 | locus YBR009C, strain hhf1, active compounds read low 1.02 | locus YBR021W, strain FUR4, active compounds read low 0.982 | locus YBR023C, strain chs3, active compounds read low 1.01 | locus YBR171W, strain sec66, active compounds read low 1.04 | locus YBR229C, strain ROT2, active compounds read low 0.971 | locus YBR231C, strain swc5, active compounds read low 1.01 | locus YBR279W, strain paf1, active compounds read low 1 | locus YCL011C, strain gbp2, active compounds read low 1 | locus YCL016C, strain dcc1, active compounds read low 0.99 | locus YCL029C, strain bik1, active compounds read low 0.988 | locus YCL061C, strain MRC1, active compounds read low 1.01 | locus YCL069W, strain vba3, active compounds read low 1 | locus YCR088W, strain abp1, active compounds read low 1.01 | locus YDL005C, strain med2, active compounds read low 1.01 | locus YDL035C, strain GPR1, active compounds read low 1.01 | locus YDL040C, strain nat1, active compounds read low 0.997 | locus YDL074C, strain BRE1, active compounds read low 1.02 | locus YDL101C, strain DUN1, active compounds read low 0.989 | locus YDL134C, strain PPH21, active compounds read low 0.988 | locus YDL185W, strain tfp1, active compounds read low 0.99 | locus YDL192W, strain arf1, active compounds read low 0.983 | locus YDR001C, strain nth1, active compounds read low 1.02 | locus YDR069C, strain doa4, active compounds read low 1.01 | locus YDR101C, strain arx1, active compounds read low 0.99 | locus YDR137W, strain rgp1, active compounds read low 1.01 | locus YDR150W, strain NUM1, active compounds read low 0.998 | locus YDR159W, strain sac3, active compounds read low 1.02 | locus YDR162C, strain NBP2, active compounds read low 1 | locus YDR195W, strain ref2 1.01 | locus YDR297W, strain sur2, active compounds read low 1.01 | locus YDR318W, strain mcm21, active compounds read low 0.996 | locus YDR334W, strain swr1, active compounds read low 0.993 | locus YDR335W, strain msn5, active compounds read low 1.01 | locus YDR388W, active compounds read low 0.992 | locus YDR392W, strain spt3, active compounds read low 1.01 | locus YDR502C, strain sam2, active compounds read low 0.992 | locus YEL003W, strain gim4, active compounds read low 1.01 | locus YEL037C, strain rad23, active compounds read low 1 | locus YEL061C, strain CIN8 (second series), active compounds read low 1 | locus YEL061C, strain CIN8, active compounds read low 0.995 | locus YER015W, strain faa2, active compounds read low 1 | locus YER016W, strain bim1, active compounds read low 0.998 | locus YER110C, active compounds read low 0.978 | locus YER111C, strain swi4, active compounds read low 1.01 | locus YER155C, strain BEM2 (second series), active compounds read low 1.03 | locus YER155C, strain BEM2, active compounds read low 1.04 | locus YER167W, strain BCK2, active compounds read low 0.985 | locus YFR010W, strain ubp6, active compounds read low 1 | locus YGL078C, strain dbp3, active compounds read low 0.995 | locus YGL086W, strain mad1, active compounds read low 0.991 | locus YGL167C, strain pmr1, active compounds read low 1 | locus YGL173C, strain kem1, active compounds read low 1.02 | locus YGL227W, strain vid30, active compounds read low 1.01 | locus YGL240W, strain doc1, active compounds read low 1.01 | locus YGL248W, strain PDE1, active compounds read low 0.978 | locus YGL253W, strain hxk2, active compounds read low 1 | locus YGR078C, strain PAC10, active compounds read low 1.03 | locus YGR135W, strain pre9, active compounds read low 0.991 | locus YGR229C, strain SMI1, active compounds read low 0.935 | locus YGR252W, strain gcn5, active compounds read low 1.04 | locus YHR013C, strain ard1, active compounds read low 0.997 | locus YHR027C, strain rpn1, active compounds read low 1.01 | locus YHR030C, strain SLT2, active compounds read low 0.99 and 0.989 | locus YHR079C, strain IRE1 (second series), active compounds read low 0.998 | locus YHR079C, strain IRE1, active compounds read low 0.974 | locus YHR094C, strain hxt1, active compounds read low 0.99 | locus YHR129C, strain ARP1, active compounds read low 0.989 | locus YHR142W, strain chs7, active compounds read low 1.02 | locus YHR200W, strain rpn10, active compounds read low 0.992 | locus YIL066C, strain RNR3, active compounds read low 0.993 | locus YIL073C, strain SPO22, active compounds read low 1.03 | locus YIL125W, strain kgd1, active compounds read low 0.994 | locus YIR030C, strain dcg1, active compounds read low 0.987 | locus YJL092W, strain hpr5, active compounds read low 1 | locus YJL095W, strain BCK1 (second series), active compounds read low 1.01 | locus YJL095W, strain BCK1, active compounds read low 0.997 and 1.01 | locus YJL115W, strain asf1, active compounds read low 1.03 | locus YJL129C, strain trk1, active compounds read low 1.01 | locus YJL134W, strain LCB3, active compounds read low 0.993 | locus YJL154C, strain vps35, active compounds read low 1.01 | locus YJL164C, strain tpk1, active compounds read low 0.988 | locus YJL166W, strain qcr8, active compounds read low 1.02 | locus YJL168C, strain set2, active compounds read low 0.99 | locus YJL187C, strain SWE1 (second series), active compounds read low 0.989 | locus YJL187C, strain SWE1, active compounds read low 1.01 | locus YJR043C, strain POL32, active compounds read low 0.981 | locus YJR066W, strain TOR1, active compounds read low 0.949
